Screening results from PubChem BioAssay.
ALDH1A1 block = qHTS Assay for Inhibitors of Aldehyde Dehydrogenase 1 (ALDH1A1) | Aldehyde dehydrogenase 1A1 (Homo sapiens), P00352 | Purified ALDH1A1, NADH fluorescence, propionaldehyde substrate | Potency, µM (series often up to 75.3 µM), inactives show top-dose activity, negative = inhibition, usual class: inhibitors | 220,000 compounds, 7.3% hits; active means well fitted inhibition curve with a large enough effect, not every such curve was filed as active; inconclusive means small, poorly fitted or top-dose-only effect, or another doubt; inactive means no such curve, though single readings can be large or run the other way;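 further: potency means the concentration at half of the fitted maximal effect; plate controls were no enzyme wells and a reference inhibitor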
Target sequence (P00352 whole entry, looked up): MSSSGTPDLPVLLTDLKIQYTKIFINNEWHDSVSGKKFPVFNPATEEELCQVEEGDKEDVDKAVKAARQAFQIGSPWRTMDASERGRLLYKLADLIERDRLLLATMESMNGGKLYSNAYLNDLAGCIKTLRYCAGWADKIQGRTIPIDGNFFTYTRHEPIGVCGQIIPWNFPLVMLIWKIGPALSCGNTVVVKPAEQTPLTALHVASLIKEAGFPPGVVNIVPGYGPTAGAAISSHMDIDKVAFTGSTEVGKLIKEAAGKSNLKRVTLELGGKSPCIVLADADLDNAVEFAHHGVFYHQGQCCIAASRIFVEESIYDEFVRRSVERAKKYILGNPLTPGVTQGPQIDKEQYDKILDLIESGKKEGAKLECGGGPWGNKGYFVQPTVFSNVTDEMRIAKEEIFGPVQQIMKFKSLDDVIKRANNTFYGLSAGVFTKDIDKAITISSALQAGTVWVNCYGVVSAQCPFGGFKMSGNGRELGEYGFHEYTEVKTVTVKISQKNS
KDM4E inh = qHTS Assay for Inhibitors of Human Jumonji Domain Containing 2E (JMJD2E). Lysine-specific demethylase 4E (Homo sapiens), B2RXH2. JMJD2E catalytic domain, FDH-coupled NADH fluorescence (FDH is formaldehyde dehydrogenase). Potency, µM (doses to about 57.1 µM), for inactives: top-dose activity change, negative = inhibition, usual class: inhibitors. 230,000 compounds, 1.6% hits. AID 2147, 2009; active means well fitted inhibition curve with a large enough effect, not every such curve was filed as active; inconclusive means small, poorly fitted or top-dose-only effect, or another doubt; inactive means no such curve, though single readings can be large or run the other way;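 further: potency means the concentration at half of the fitted maximal effect; 0% = wells with enzyme and -100% = buffer wells without enzyme; nearly all actives have a fitted effect of over 50% in size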
Sfp inh = qHTS Assay for Inhibitors of Bacillus subtilis Sfp phosphopantetheinyl transferase (PPTase); Biochemical Sfp PPTase activity, qHTS; Potency, µM, without a hit: largest response in the series, negative = inhibition, actives largely listed as inhibitors; 310,000 compounds, 3.5% hits; AID 1490, 2009;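 further: the enzyme is Sfp with the accession as filed and its product quenches rhodamine fluorescence; potency means the concentration at half of the fitted maximal effect; 0% = enzyme reaction without inhibitor and -100% = no enzyme wells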
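Compounds were incubated with enzyme (final 15 nM) for 15 min at room temperature before substrate addition started the reaction. Fluorescence at 525 nm excitation, 598 nm emission was recorded immediately and after 30 minutes.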
Lamin A splicing = qHTS Assay for Modulators of Lamin A Splicing; HeLa LMNA splicing GFP/RFP minigene ratio, 48 h; Potency, µM (top dose mostly 46.1 µM), inactives show at the highest dose ratio change, negative = inhibition, usual class: inhibitors; 200,000 compounds, 0.01% hits; active means well fitted inhibition curve with a large enough effect in the signal ratio, with a control signal flat, not every such curve was filed as active; inconclusive means small, poorly fitted or top-dose-only effect, or effect the other way, or a change in a side signal; the % refers to the signal ratio; further: potency means the concentration at half of the fitted maximal effect; on the % scale 0 is the no-effect control and ±100 the full control effect
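Read-out is the ratio of GFP to DsRed2 object intensity, acquired by 488 nm laser-scanning cytometry on HeLa lamin A-EGFP minigene reporter cells. Compound incubation 48 hrs at 37 °C in Opti-MEM with 2% FBS; DMSO 0.5% final.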
G9a inh = qHTS Assay for Inhibitors of Histone Lysine Methyltransferase G9a | Histone-lysine N-methyltransferase EHMT2 (Homo sapiens), Q96KQ7 | G9a H3K9 monomethylation, AlphaScreen, 2 h | Potency, µM (highest dose often 102 µM), inactives show at the highest dose activity, negative = inhibition, most hits filed as inhibitors | 350,000 compounds, 8.8% hits; further: potency means the concentration at half of the fitted maximal effect; on the % scale 0 is the no-effect control and ±100 the full control effect; nearly all actives have a fitted effect of over 75% in size
Target sequence (Q96KQ7 913-1193 limits assumed): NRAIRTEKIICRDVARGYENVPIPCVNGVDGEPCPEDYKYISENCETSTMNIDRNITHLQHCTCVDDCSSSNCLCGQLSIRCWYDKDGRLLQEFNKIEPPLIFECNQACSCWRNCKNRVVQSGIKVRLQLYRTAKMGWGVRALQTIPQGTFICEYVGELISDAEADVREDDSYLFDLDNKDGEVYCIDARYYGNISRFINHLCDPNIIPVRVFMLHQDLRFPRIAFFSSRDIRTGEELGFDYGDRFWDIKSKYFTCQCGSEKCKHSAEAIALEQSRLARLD
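Step 1: enzyme (final 20 nM) with compound, 15 min RT. Step 2: substrate peptide 500 nM and SAM 20 uM, 2 h RT. Step 3: anti-H3K9me1 antibody and AlphaScreen beads, 10 min, then plate read.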
miR-21 act = qHTS Assay for Modulators of miRNAs and/orActivators of miR-21. HeLa miR-21 FLuc reporter, luciferase, 48 h. 340,000 tested, under 10 active. AID 2288, 2010. Potency, µM (series often up to 38.3 µM), for inactives: at the top dose activity change, positive = activation, usual class: activators;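 further: % of control where 0% means no effect; miR-21 action dims this reporter so a rising signal means less miR-21 action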
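Luminescence from a firefly luciferase reporter carrying a miR-21 binding site downstream, stably expressed under a CMV promoter in HeLa cells that make miR-21 endogenously, reports miRNA modulation after 48 h compound exposure up to approximately 40uM final.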
* hit, by the source's call; ? = inconclusive; nt = not tested or not shown; ! = not active in a repeat; [ ] = remark or other dose. This is a sample that favours compounds with a hit; in the whole collection about 13% have one here. Unless noted, the call rests on the fitted dose curve; in most records, active means well fitted curve in the direction sought with a large enough effect; inconclusive means small, poorly fitted or top-dose-only effect, or another doubt; inactive means no such curve, though single readings can be large; an effect the other way counts as inactive or inconclusive.

SMILES	ALDH1A1 block	KDM4E inh	Sfp inh	Lamin A splicing	G9a inh	miR-21 act
Cc1cccc(CSc2ncc(Cl)c(C(=O)Nc3sc4c(c3C(N)=O)CCCC4)n2)c1	nt	nt	nt	nt	3%[59 µM]	-3%
Cc1ccc(C2(c3ccc(C)cc3)CC2C(=O)Nc2ccc([N+](=O)[O-])cc2O)cc1 (stereo not drawn)	-9%	-11%	19%	?	25µM*	30%
O=C(Nc1ccc(NC(=O)c2cccs2)cc1)c1cccs1	nt	nt	8%	nt	-3%[59 µM]	-70%
CC(=O)N1CCN(C(=O)c2ccc(Oc3ccccc3)cc2)CC1	2%	2%	9%	?	-3%[59 µM]	0%
COc1cc(C2C(C(=O)OCC(C)C)=C(C)N=C3SCCC(=O)N32)ccc1OCc1ccccc1 (stereo not drawn)	nt	nt	nt	nt	-27%[59 µM]	-15%
O=C(c1ccco1)n1nc(-c2ccc(Cl)cc2)nc1NCc1ccc(F)cc1	nt	nt	nt	nt	11%[59 µM]	-1%
O=C1OCCC1Sc1nc2cc(Cl)ccc2n1Cc1ccccc1 (stereo not drawn)	25µM*	1%	-14%	3%	?	-10%
Cc1nc2ccc(NC(=S)NC3CC3)cc2nc1C	3%	-6%	4%	3%	-14%[59 µM]	-40%
CC1CC(C)(C)NC(=S)O1 (stereo not drawn)	6%	0%	-7%	?	79µM*!	-1%
CC(=O)N1CCN(c2cc3c(cc2F)c(=O)c(C(=O)O)cn3C2CC2)CC1	?	?	14%	1%[46 µM]	50µM*	0%
ClCc1nnc(-c2ccccc2)o1	7.9µM*	1%	-9%	?	0%[59 µM]	9%
COc1cc(C(=O)Nc2ccc(Nc3ccccc3)cc2)cc(OC)c1OC	nt	nt	1%	nt	50µM*	18%
CCCC(=O)Nc1ccc2c(c1)COC2=O	2%	?	0%	nt	-3%	-1%
COc1cc(Cl)c(C)cc1NC(=O)Cn1c(C)c2cnn(-c3ccccc3)c(=O)c2c1C	nt	nt	nt	nt	-2%[59 µM]	-1%
O=C(NC(=S)Nc1cccc([N+](=O)[O-])c1)c1ccco1	3%	-2%	?	6%	-11%[59 µM]	-27%
CC(=O)c1ccc(NC(=O)c2ccccc2Sc2ncnc3sc(C)c(C)c23)cc1	-6%	-24%	-3%	7%	32µM*	-16%
CCC(CC)C(=O)Nc1nnc(S(=O)(=O)N2CCc3ccccc32)s1	nt	nt	10%	2%[46 µM]	7.1µM*	1%
CCOC(=O)c1cnc2nc(C)nn2c1N	-13%	-6%	12%	14%[9.22 µM]	28µM*	1%
COc1cc(CNCCc2c[nH]c3ccccc23)cc(Cl)c1OCC(N)=O	16µM*	-30%	-6%	?	?	-1%
Cc1ccc(OC(=O)COc2ccccc2C)c(-n2nc3ccccc3n2)c1	32µM*	-14%	5%	-5%	3%[59 µM]	-63%
CN(C)CCCN1c2ccccc2Sc2ccc3ccccc3c21	-2%[13.5 µM]	nt	nt	nt	nt	nt
COCCN1C(=O)C(=O)/C(=C(/O)c2ccc(S(=O)(=O)N3CCOCC3)cc2)C1c1cccc(Cl)c1 (stereo not drawn)	nt	0%	9%	nt	4%	-1%
COc1ccc(C(C)=O)cc1CC(=O)NC1CCCCCC1	nt	nt	3%	nt	21%	-5%
COc1ccc(C(=O)NNC(=S)NC(=O)/C=C/c2cccs2)cc1	-3%	12%	1%	17%[46 µM]	3%	-45%
Nc1nonc1-c1nc2ccccc2n1CC(=O)Nc1ccccc1C(=O)O	nt	nt	nt	nt	37%[59 µM]	20%
SMILES	ALDH1A1 block	KDM4E inh	Sfp inh	Lamin A splicing	G9a inh	miR-21 act
CNC(=O)Nc1ccc2snnc2c1	?	?	-4%	4%	50µM*	-1%
COc1ccc(CCNc2nc(-c3ccncc3)cs2)cc1OC	nt	-13%	?	nt	nt	7%
Cc1ccc2ccccc2c1CSc1nc(N)nc2c1ncn2CC(C)C	8%[13.5 µM]	nt	nt	nt	nt	nt
O=C(O)c1ccc(NC2=C(Cl)C(=O)c3ccccc3C2=O)cc1	nt	-14%	22µM*	nt	?	-23%
CC1=N/C(=C/c2cccnc2)C(=O)O1	10%	-4%	17%	nt	-50%	-1%
CCOc1ccccc1NC(=O)c1nnn(-c2ccc3c(c2)OCCO3)c1N	nt	nt	-23%	nt	20%	-17%
O=C(O)CC/C(=N\Nc1ccc([N+](=O)[O-])cc1S(=O)(=O)N1CCOCC1)c1cccs1	nt	-8%	?	nt	35µM*	-8%
CN(C)C(=S)Nc1ccc([N+](=O)[O-])cc1	?	2%	?	2%	-16%	-4%
COC(=O)c1cc(C(=O)OCC(=O)NCc2ccc3c(c2)OCO3)cc([N+](=O)[O-])c1	-5%	7%	5%	5%	-8%[59 µM]	-1%
Cc1cccc(NNC(=O)c2c(F)cccc2Cl)c1	nt	-7%	5%	nt	71µM*	-6%
COCCN(C(=S)Nc1c(C)cc(C)cc1C)C(C)c1cccs1 (stereo not drawn)	-2%	-5%	50µM*	nt	?	-2%
O=C(COC(=O)c1cnc(Cl)c(Cl)c1)NCc1ccc2c(c1)OCO2	2.2µM*	11%	0%	-11%	2%[59 µM]	2%
C(=C\c1ccco1)/c1nc2ccccc2[nH]1	?	10%	40µM*	nt	nt	-10%
COc1ccc(C)cc1NC(=O)c1sc2ncn(CC(=O)N3CCCCC3)c(=O)c2c1C	nt	nt	20%	nt	18%	-2%
CC(=O)OC1C2CCC1C([N+]1(C)CCCCC1)CC2 (stereo not drawn)	1%	-9%	8%	22%[46 µM]	32µM*	1%
CCc1c(C)nc(SCC(=O)Nc2ccc3c(c2)OCCO3)[nH]c1=O	11µM*	4%	7%	nt	-2%	6%
COc1ccccc1N1CCN(c2ncnc3c2nc2n3CCCC2)CC1	nt	nt	nt	nt	-1%[59 µM]	10%
Cc1cc(N2C(=O)c3ccc(C(=O)Nc4ccc(O)cc4C(=O)O)cc3C2=O)no1	nt	nt	24%	nt	50µM*	-1%
CCCn1c2ccc(C)cc2c2n[nH]c(=S)nc21	nt	nt	40µM*	nt	?	-11%
CN(C(=O)CN1CCN(c2cnn(-c3ccccc3)c(=O)c2Cl)CC1)C1CCS(=O)(=O)C1 (stereo not drawn)	nt	nt	nt	nt	-7%[12.7 µM]	nt
Cc1[nH]c(=S)c(C#N)c(C)c1CCC#N	nt	-20%	18µM*	nt	2.8µM*	-12%
COCCN(C/C=C/c1ccccc1)C/C=C/c1ccccc1	nt	nt	-19%	nt	7.1µM*	1%
